Measurements: PubChem BioAssay (NCATS)
Several values for one entry are separate records, joined by “and”; a condition that tells them apart may be missing. Equal entries are not always repeated. Inconclusive results are not listed. Activity calls are given as the source filed them. Unless noted, calls come from the whole dose curve; as a rule, active = well fitted curve in the direction sought with a large enough effect; inconclusive = small, poorly fitted or top-dose-only effect, or another doubt; inactive = no such curve, though single readings can be large; an effect the other way counts as inactive or inconclusive.

How the values were obtained:
[1] = biological target: 3',5'-cyclic-AMP phosphodiesterase 4B (Homo sapiens) (UniProt Q07343); test: qHTS Assay for Inhibitors of PDE-IV (AID 607; active = well fitted activation curve with a large enough effect in the main read-out, with a control signal flat, not every such curve was filed as active; note: % of control where 0% means no effect)
Sequence of 3',5'-cyclic-AMP phosphodiesterase 4B (Homo sapiens) (Q07343 whole entry, looked up): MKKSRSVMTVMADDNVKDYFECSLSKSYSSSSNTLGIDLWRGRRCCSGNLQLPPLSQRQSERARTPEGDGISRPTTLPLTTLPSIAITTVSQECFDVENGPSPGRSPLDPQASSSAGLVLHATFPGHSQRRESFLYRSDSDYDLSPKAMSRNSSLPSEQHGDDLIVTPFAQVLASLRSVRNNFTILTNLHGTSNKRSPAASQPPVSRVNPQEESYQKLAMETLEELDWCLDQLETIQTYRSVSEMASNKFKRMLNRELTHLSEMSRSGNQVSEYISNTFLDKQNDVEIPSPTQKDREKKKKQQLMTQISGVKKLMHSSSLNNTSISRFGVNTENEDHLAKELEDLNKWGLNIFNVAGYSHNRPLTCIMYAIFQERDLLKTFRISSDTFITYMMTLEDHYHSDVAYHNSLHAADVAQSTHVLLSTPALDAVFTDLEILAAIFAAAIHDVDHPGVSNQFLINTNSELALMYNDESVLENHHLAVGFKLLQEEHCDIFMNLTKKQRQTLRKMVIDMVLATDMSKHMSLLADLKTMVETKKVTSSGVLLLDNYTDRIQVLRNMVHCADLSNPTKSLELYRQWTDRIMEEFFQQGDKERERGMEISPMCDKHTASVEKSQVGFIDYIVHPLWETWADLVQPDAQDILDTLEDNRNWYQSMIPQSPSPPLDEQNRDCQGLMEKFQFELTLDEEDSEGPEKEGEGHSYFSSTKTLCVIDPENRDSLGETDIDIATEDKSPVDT
In short: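 HEK293 ACTOne cells with CNG channel (1000/well), endogenous PDE4; membrane potential dye, compounds up to 22.9 uM final. Fluorescence Ex 535/Em 590; RO 20-1724 (100 uM final) as reference.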

[2] = biological target: Guanine nucleotide-binding protein G(i) subunit alpha-1 (Homo sapiens) (UniProt P63096); test: qHTS Assay for Inhibitors of RGS12 GoLoco Motif Activity (Green Fluorophore) (AID 879);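 note: 0% = labeled peptide with Gαi1 and full inhibition = labeled peptide alone without protein; negative values mean loss of peptide binding seen as reduced polarization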
Sequence of Guanine nucleotide-binding protein G(i) subunit alpha-1 (Homo sapiens) (P63096 whole entry, looked up): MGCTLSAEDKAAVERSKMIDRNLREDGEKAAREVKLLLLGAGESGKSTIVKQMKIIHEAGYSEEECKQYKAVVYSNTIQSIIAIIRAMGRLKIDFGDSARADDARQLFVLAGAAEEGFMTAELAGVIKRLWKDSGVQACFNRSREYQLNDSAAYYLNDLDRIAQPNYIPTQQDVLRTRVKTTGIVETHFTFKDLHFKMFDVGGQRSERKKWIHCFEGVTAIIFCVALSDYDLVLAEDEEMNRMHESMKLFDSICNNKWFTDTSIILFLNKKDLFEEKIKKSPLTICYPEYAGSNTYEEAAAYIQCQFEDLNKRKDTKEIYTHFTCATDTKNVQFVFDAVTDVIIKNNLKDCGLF
In short: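 Fluorescence polarization assay: 50 nM Gαi1 with 10 nM FITC-labeled RGS12 GoLoco peptide in 10 mM Tris pH 7.5, 150 mM NaCl, 0.1 mM GDP, 0.05% NP40, 10 min at room temperature with compound.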

[3] = biological target: Cytochrome P450 2C9 (Homo sapiens) (UniProt P11712); test: qHTS Assay for Inhibitors and Substrates of Cytochrome P450 2C9 (AID 883); note: % is set by controls: 0 for no effect and ±100 for the full control effect; nearly all actives have a fitted effect of over 60% in size
Sequence of Cytochrome P450 2C9 (Homo sapiens) (P11712 whole entry, looked up): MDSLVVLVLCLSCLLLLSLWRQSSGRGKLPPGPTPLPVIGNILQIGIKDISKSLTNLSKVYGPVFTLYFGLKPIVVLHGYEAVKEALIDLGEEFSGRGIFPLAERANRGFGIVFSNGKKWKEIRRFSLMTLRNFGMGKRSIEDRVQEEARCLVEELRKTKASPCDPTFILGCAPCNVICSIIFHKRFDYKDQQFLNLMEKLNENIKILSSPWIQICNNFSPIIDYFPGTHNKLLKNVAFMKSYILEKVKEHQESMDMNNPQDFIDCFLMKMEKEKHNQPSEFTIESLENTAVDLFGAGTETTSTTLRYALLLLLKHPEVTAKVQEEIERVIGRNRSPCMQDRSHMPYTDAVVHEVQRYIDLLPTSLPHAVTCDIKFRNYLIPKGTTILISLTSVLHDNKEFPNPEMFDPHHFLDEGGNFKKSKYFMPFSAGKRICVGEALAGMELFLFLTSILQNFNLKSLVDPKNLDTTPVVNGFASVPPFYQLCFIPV
In short: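 Inhibition of CYP2C9 is scored as loss of luminescence, with 57uM sulphaphenazole defining 100% inhibition. Substrate Luciferin-H is used at 100uM, equal to its KM; enzyme at 10nM in 25mM KPO4, 60 min at 37C with NADPH regeneration.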

[4] = biological target: Cytochrome P450 3A4 (Homo sapiens) (UniProt P08684); test: qHTS Assay for Activators of Cytochrome P450 3A4 (AID 885); note: nearly all actives have a fitted effect of over 65% in size
Sequence of Cytochrome P450 3A4 (Homo sapiens) (P08684 whole entry, looked up): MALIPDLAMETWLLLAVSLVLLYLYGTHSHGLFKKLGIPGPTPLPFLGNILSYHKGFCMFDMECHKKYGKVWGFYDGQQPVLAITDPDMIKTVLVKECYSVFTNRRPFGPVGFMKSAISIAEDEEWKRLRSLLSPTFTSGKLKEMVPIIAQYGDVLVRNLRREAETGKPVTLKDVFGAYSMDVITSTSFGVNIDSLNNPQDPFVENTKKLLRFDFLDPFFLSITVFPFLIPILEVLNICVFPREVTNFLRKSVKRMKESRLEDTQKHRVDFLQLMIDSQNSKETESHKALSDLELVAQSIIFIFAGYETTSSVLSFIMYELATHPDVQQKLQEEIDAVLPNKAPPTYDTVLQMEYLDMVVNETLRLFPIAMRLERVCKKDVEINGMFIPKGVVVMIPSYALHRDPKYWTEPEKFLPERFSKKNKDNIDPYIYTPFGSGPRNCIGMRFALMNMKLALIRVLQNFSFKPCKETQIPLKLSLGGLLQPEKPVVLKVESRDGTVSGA
In short: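 Human CYP3A4 (20 nM) with Luciferin-PPXE at 25 uM (its KM) in 200 mM KPO4; 10 min compound preincubation, then NADPH regeneration and 60 min reaction at RT. Luciferin read by luminescence; normalized to 57 uM ketoconazole full inhibition.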

[5] = biological target: Cytochrome P450 2D6 (Homo sapiens) (UniProt P10635); test: qHTS Assay for Inhibitors and Substrates of Cytochrome P450 2D6 (AID 891); note: nearly all actives have a fitted effect of over 60% in size; note: potency is the fitted concentration of half-maximal effect
Sequence of Cytochrome P450 2D6 (Homo sapiens) (P10635 whole entry, looked up): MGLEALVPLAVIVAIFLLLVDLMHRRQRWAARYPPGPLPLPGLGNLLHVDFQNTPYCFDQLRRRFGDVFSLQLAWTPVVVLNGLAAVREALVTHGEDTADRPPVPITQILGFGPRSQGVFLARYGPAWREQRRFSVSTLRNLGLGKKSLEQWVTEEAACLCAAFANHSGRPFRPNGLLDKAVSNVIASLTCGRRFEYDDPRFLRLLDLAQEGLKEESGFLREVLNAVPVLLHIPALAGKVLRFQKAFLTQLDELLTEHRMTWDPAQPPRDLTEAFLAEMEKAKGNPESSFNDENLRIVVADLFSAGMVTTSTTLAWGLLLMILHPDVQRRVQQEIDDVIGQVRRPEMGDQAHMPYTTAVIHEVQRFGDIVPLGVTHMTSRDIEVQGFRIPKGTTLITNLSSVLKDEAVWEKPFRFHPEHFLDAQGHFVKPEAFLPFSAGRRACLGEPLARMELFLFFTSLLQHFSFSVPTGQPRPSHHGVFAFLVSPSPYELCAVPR
In short: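 Human CYP2D6 (5 nM) with 30 uM Luciferin-ME EGE (at Km) in 100 mM KPO4, compound preincubated 10 min, then NADPH regeneration system for 60 min at room temperature. Luciferin read by luminescence; normalized to 1.43 uM quinidine.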

[6] = biological target: Cytochrome P450 2C19 (Homo sapiens) (UniProt P33261); test: qHTS Assay for Inhibitors and Substrates of Cytochrome P450 2C19 (AID 899); note: nearly all actives have a fitted effect of over 60% in size; note: potency is the fitted concentration of half-maximal effect
Sequence of Cytochrome P450 2C19 (Homo sapiens) (P33261 whole entry, looked up): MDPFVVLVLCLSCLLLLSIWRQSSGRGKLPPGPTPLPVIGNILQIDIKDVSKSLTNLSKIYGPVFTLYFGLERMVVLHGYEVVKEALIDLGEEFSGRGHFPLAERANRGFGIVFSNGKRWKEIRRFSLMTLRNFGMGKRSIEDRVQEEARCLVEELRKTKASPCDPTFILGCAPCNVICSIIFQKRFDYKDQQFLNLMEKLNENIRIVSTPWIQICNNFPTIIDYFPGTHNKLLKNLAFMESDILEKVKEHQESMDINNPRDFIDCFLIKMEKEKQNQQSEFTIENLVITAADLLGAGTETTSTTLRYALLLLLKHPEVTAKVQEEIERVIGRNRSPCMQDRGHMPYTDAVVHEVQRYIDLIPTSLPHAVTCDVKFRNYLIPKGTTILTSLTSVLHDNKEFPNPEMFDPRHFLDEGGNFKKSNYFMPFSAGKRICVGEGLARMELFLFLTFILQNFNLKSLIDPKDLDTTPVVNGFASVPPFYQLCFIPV
In short: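 5nM enzyme + 10uM Luciferin-H EGE (=KM), 50mM KPO4; cpd pin-transferred, 10 min 37C; NADPH regen, 60 min 37C; stopped w/ luciferin detection reagent, 20 min; luminescence. Normalized to 57uM ketoconazole (AC100).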

[7] = Cellular Toxicity (caspase-3) HepG2 (AID 654);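 note: cells exposed to compound for 16 hours before reading; 0% = DMSO alone and 100% = caspase signal from 100 µM tamoxifen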
In short: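 Cells plated 5 hr at 37 °C, compound added, incubated 16 hr at 37 °C. Caspase-Glo 3/7 reagent followed, 20 min at room temperature, then luminescence read. Activation scored as signal increase; AC50 from Hill fit.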

[8] = Cellular Toxicity (caspase-3) Jurkat (AID 655);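 note: cells exposed to compound for 16 h at 37 °C before reading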
In short: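 Luminescent caspase-3/7 readout (aminoluciferin substrate cleavage) in human T-cell leukemia Jurkat cells after 16 hr compound exposure. Concentration-response normalized to DMSO and 100 uM tamoxifen; AC50 by standard Hill equation.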

[9] = Cellular Toxicity (caspase-3) HUV-EC-C (AID 656);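 note: 0% = DMSO basal and 100% = 100 µM tamoxifen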
In short: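 Luminescent caspase-3/7 activation (aminoluciferin substrate cleavage) in HUV-EC-C cells after 16 hr compound exposure, 37°C. Signal normalized to DMSO basal and 100 uM tamoxifen as 100%; AC50 from concentration-response fitted with the Hill equation.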

[10] = Cellular Toxicity (caspase-3) SHSY5Y (AID 657);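 note: cells exposed to compound for 16 hours at 37 °C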
In short: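 Luminescent caspase-3/7 readout (aminoluciferin release) in SH-SY5Y cells after 16 h compound exposure in complete medium. Activity scaled between DMSO basal and 10 uM staurosporine as 100%; concentration-response fitted to Hill equation for AC50.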

[11] = Cellular Toxicity (caspase-3) BJ (AID 658);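 note: 0% = DMSO basal and 100% = 10 µM staurosporine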
In short: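 Readout: Caspase-Glo 3/7 luminescence increase in BJ cells after 16 hr treatment at 37 °C. Staurosporine and tamoxifen served as positive controls; AC50 values came from Hill modelling of data normalized to DMSO and 10 uM staurosporine.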

[12] = Cellular Toxicity (caspase-3) MRC-5 (AID 659); conditions: Potency: caspase-3 activation;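 note: 0% = DMSO basal and 100% = 10 µM staurosporine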
In short: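 Concentration-dependent caspase 3/7 activation is measured in human normal lung fibroblasts (MRC-5) following 16-hour treatment. AC50 values come from standard Hill-equation modeling of luminescence normalized to DMSO and 10 uM staurosporine.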

[13] = Cellular Toxicity (caspase-3) Mesangial (AID 660);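 note: combined caspase 3 and 7 activity read by Caspase-Glo luminescence; cells exposed to compound for 16 h before the caspase read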
In short: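 Mesangial cells, 1000/well, 5 h settle at 37 °C; compound 16 h, 37 °C; Caspase-Glo 3/7 reagent 20 min RT; luminescence. Norm.: DMSO = 0%, tamoxifen 100 uM = 100%. AC50, Hill fit.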

[14] = Cellular Toxicity (caspase-3) SK-N-SH (AID 661); conditions: SK-N-SH caspase-3 activation, qHTS; caspase-3 activation: at 91.7 µM (top of the series), DMSO as zero, staurosporine as full;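 note: 0% = DMSO basal and 100% = 10 µM staurosporine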
In short: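 Human neuroblastoma SK-N-SH, 1500 cells/well, 5 hr pre-incubation, then compound 16 hr, 37 °C. Caspase-Glo 3/7 reagent, 1 hr RT, luminescence. Norm. to DMSO/10 uM staurosporine; Hill-fit AC50.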

[15] = Cellular Toxicity (caspase-3) H-4-II-E (AID 663);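 note: cells exposed to compound for 16 hr before readout; 0% = DMSO basal and 100% = 100 µM tamoxifen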
In short: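 Apoptosis induction is scored as increased luminescence from caspase 3/7 substrate cleavage in rat hepatoma H-4-II-E cells exposed to compound for 16 hr. Activity is scaled between DMSO and 100 uM tamoxifen.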

[16] = Cellular Toxicity (caspase-3) N2a (AID 665);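 note: compound exposure lasted 16 h at 37 °C before readout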
In short: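 N2a cells, 1500/well, 5 h settle at 37 °C; cpd 16 h, 37 °C; Caspase-Glo 3/7, 1 h RT; luminescence. Norm: DMSO = 0, 10 uM staurosporine = 100%. AC50, Hill fit.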

[17] = Cellular Toxicity (caspase-3) NIH 3T3 (AID 666);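 note: 0% = DMSO basal and 100% = 100 µM tamoxifen stimulation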
In short: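 Luminescence from aminoluciferin released by caspase-3/7 cleavage of a peptide substrate served as read-out. Mouse fibroblast NIH 3T3 cells were exposed to compounds over a concentration range for 16 hours, and AC50 values came from standard Hill modelling.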

[18] = Cellular Toxicity (caspase-3) Renal Proximal Tubule (AID 667);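 note: cells exposed to compound for 16 hours at 37 °C before detection; 0% = DMSO basal and 100% = 10 µM staurosporine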
In short: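 Luminescent caspase 3/7 signal from peptide-aminoluciferin cleavage measures apoptosis in freshly isolated rat kidney proximal tubule cells after 16 h compound exposure. Concentration-response data are normalized to DMSO and 10 uM staurosporine, and AC50 values come from Hill equation fits.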

[19] = biological target: Cytochrome P450 3A4 (Homo sapiens) (UniProt P08684); test: qHTS Assay for Inhibitors and Substrates of Cytochrome P450 3A4 (AID 884); note: % is set by controls: 0 for no effect and ±100 for the full control effect; nearly all actives have a fitted effect of over 50% in size
In short: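 20 nM human CYP3A4 with 25 uM Luciferin-PPXE (at KM) in 200 mM KPO4, preincubated 10 min with compound; NADPH regeneration started a 60 min RT reaction. Luciferin detected by luminescence, normalized to 57 uM ketoconazole as full inhibition.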

[20] = qHTS Assay for Identification of Small Molecule Antagonists for NFkB Signaling Pathway (AID 895; active = well fitted inhibition curve with a large enough effect in the signal ratio, with a control signal flat, not every such curve was filed as active; the % refers to the signal ratio; note: % is set by controls: 0 for no effect and ±100 for the full control effect)
In short: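 Beta-lactamase reporter read-out (460 and 530 nm emission ratio, 405 nm excitation, 2 hrs substrate loading RT) after 5 hr stimulation with 10 pM TNF alpha in compound-treated NFkB-bla ME-180 cells in low-serum medium.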

NC(N)=NC(=O)Cc1c(Cl)cccc1Cl
active: Potency [5] 126 nM | Potency [6] 251 nM
inactive: Potency [1] | Potency [2] | Potency [3] | Potency [4]

NCCCNCCSP(=O)(O)O
inactive: Potency [1] | Potency [2]

NC(=O)N1c2ccccc2C=Cc2ccccc21
inactive: Potency [1] | outcome [7] | Potency [8] | outcome [9] | outcome [10] | outcome [11] | Potency [12] | outcome [13] | caspase-3 activation [14] 0.961% | outcome [15] | outcome [16] | outcome [17] | outcome [18] | Potency [2] | Potency [3] | outcome [19] | Potency [5] | Potency [20] | Potency [6]

CSc1ccc(C(=O)c2[nH]c(=O)[nH]c2C)cc1
inactive: Potency [1] | Potency [2]

COc1cc(C(=O)OCCCN2CCCN(CCCOC(=O)c3cc(OC)c(OC)c(OC)c3)CC2)cc(OC)c1OC
inactive: Potency [1] | Potency [2]

CCCCNC(=O)NS(=O)(=O)c1ccc(C)cc1
inactive: Potency [1] | outcome [7] | Potency [8] | outcome [9] | outcome [10] | outcome [11] | Potency [12] | outcome [13] | caspase-3 activation [14] -0.361% | outcome [15] | outcome [16] | outcome [17] | outcome [18] | Potency [2] | Potency [5] | Potency [6]

CCn1nc(C(=O)O)c(=O)c2cc3c(cc21)OCO3
inactive: Potency [1] | Potency [2]

O=C(CCCN1CCC(O)(c2cccc(C(F)(F)F)c2)CC1)c1ccc(F)cc1
inactive: Potency [1] | Potency [2]

CCO/C([O-])=N/c1c[n+](N2CCOCC2)no1
inactive: Potency [1] | Potency [2] | Potency [3] | Potency [4] | Potency [5] | Potency [6]

CCN1CCC[C@H]1CNC(=O)c1c(O)c(Cl)cc(Cl)c1OC
inactive: Potency [1]

CN/C(=C\[N+](=O)[O-])NCCSCc1ccc(CN(C)C)o1
inactive: Potency [1] | Potency [2]

CNCCCN1c2ccccc2CCc2ccccc21
inactive: Potency [1] | Potency [2]

O=C(O)CP(=O)(O)O
inactive: Potency [1] | Potency [2]

C[N+](C)(C)CCOC(=O)CCC(=O)OCC[N+](C)(C)C
inactive: Potency [1] | Potency [2]

COc1ccc([C@@H]2Sc3ccccc3N(CCN(C)C)C(=O)[C@@H]2OC(C)=O)cc1
inactive: Potency [1]

CN(C)CCCN1c2ccccc2Sc2ccccc21
inactive: Potency [1] | Potency [2]

COc1ccc(CN(CCN(C)C)c2ccccn2)cc1
inactive: Potency [1] | outcome [7] | Potency [8] | outcome [9] | outcome [10] | outcome [11] | Potency [12] | outcome [13] | caspase-3 activation [14] -0.853% | outcome [15] | outcome [16] | outcome [17] | outcome [18] | Potency [2] | Potency [4]
active: Potency [5] 501 nM and 126 nM

C[N+](C)(C)CCCCCCCCCC[N+](C)(C)C
inactive: Potency [1] | Potency [2]

O=C1CC2(CCCC2)CC(=O)N1CCCCN1CCN(c2ncccn2)CC1
inactive: Potency [1] | Potency [2]

COCC(=O)O[C@]1(CCN(C)CCCc2nc3ccccc3[nH]2)CCc2cc(F)ccc2[C@@H]1C(C)C
inactive: Potency [1] | Potency [2]

O=C(O)CN(CCN(CC(=O)O)CC(=O)O)CCN(CC(=O)O)CC(=O)O
inactive: Potency [1] | Potency [2]

CCN(CC)CCNC(=O)c1ccc(NC(C)=O)cc1
inactive: Potency [1] | Potency [2]

Cc1ccc(S(=O)(=O)NC(=O)NN2CCCCCC2)cc1
inactive: Potency [1] | Potency [2]

COc1cc(Cc2cnc(N)nc2N)cc(OC)c1OC
inactive: Potency [1] | outcome [7] | Potency [8] | outcome [9] | outcome [10] | outcome [11] | Potency [12] | outcome [13] | caspase-3 activation [14] 0.291% | outcome [15] | outcome [16] | outcome [17] | outcome [18] | Potency [2]

CCCCNc1ccc(C(=O)OCCN(C)C)cc1
inactive: Potency [1] | Potency [2]

CC(=O)Nc1nnc(S(N)(=O)=O)s1
inactive: Potency [1] | Potency [2] | Potency [3] | outcome [19] | Potency [5] | Potency [20] | Potency [6]

Nc1nc(N)c2nc(-c3ccccc3)c(N)nc2n1
inactive: Potency [1] | outcome [9] | outcome [10] | outcome [13] | outcome [15] | outcome [16] | outcome [17] | outcome [18] | Potency [2]

CCN(CC)CCNC(=O)c1cc(S(C)(=O)=O)ccc1OC
inactive: Potency [1] | Potency [2] | Potency [3] | outcome [19] | Potency [20]

CN(C(=O)CCCOc1ccc2[nH]c(=O)ccc2c1)C1CCCCC1
inactive: Potency [1] | Potency [2] | Potency [3] | Potency [4] | Potency [5] | Potency [6]

CN=C(NC#N)NCCSCc1nc[nH]c1C
inactive: Potency [1] | outcome [7] | Potency [8] | outcome [9] | outcome [10] | outcome [11] | Potency [12] | outcome [13] | caspase-3 activation [14] -1.11% | outcome [15] | outcome [16] | outcome [17] | outcome [18] | Potency [2] | Potency [3] | Potency [5] | Potency [6]

CCNC(=O)N1CCN(CCCC(c2ccc(F)cc2)c2ccc(F)cc2)CC1
inactive: Potency [1] | Potency [2]

CCN(CC)CCOCCOC(=O)C1(c2ccccc2)CCCC1
inactive: Potency [1] | Potency [2]
